Source: PubChem BioAssay (NCATS)
Values joined by “and” are separate entries in the source; they are usually repeats but may differ in a detail not shown here. Identical values can stand only once. A number with no mark means an inactive call. Records with an inconclusive call do not appear. A call without a number means that no potency is given here. Active and inactive are the calls of the source. Unless noted, calls follow the shape of the dose curve; as a rule, active = well fitted curve in the direction sought with a large enough effect; inconclusive = small, poorly fitted or top-dose-only effect, or another doubt; inactive = no such curve, though single readings can be large; an effect the other way counts as inactive or inconclusive.

What was measured:
[1] = target: Peroxisome proliferator-activated receptor alpha (Homo sapiens) (UniProt Q07869); assay: qHTS assay for small molecule agonists of the peroxisome proliferator-activated receptor alpha (PPARalpha) signaling pathway (AID 651778); conditions: PathHunter PPARalpha complementation, chemiluminescence, 6 h; hits give high values
Chain of Peroxisome proliferator-activated receptor alpha (Homo sapiens) (Q07869 whole entry, looked up, the tested form may be a part): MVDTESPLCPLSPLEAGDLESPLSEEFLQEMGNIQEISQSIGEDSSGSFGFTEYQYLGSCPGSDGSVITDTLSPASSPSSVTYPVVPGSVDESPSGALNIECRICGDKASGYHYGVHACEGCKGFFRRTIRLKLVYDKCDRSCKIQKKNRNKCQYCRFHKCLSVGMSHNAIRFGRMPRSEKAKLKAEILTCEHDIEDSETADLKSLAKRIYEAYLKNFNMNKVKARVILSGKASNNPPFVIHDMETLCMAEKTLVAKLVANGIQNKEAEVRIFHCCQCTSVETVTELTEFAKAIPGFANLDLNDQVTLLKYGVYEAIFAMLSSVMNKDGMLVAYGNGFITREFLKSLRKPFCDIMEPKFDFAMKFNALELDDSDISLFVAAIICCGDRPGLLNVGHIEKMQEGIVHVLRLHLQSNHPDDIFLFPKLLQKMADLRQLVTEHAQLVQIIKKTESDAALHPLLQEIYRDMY
In short: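 Enzyme-fragment complementation assay in which ligand-bound PPARalpha translocates and forms an active enzyme that generates chemiluminescence. Cells were plated overnight, exposed to compound for 6 hr at 37 C, and then given detection reagent for 60 min at room temperature.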

[2] = target: Arylsulfatase A (Homo sapiens) (UniProt P15289); assay: qHTS screen for enhancers of Arylsulfatase A (ASA1): LOPAC Validation Assay (AID 720538); conditions: ASA enzyme activity, LOPAC qHTS enhancer assay; series mostly up to 57.5 µM
Chain of Arylsulfatase A (Homo sapiens) (P15289 whole entry, looked up): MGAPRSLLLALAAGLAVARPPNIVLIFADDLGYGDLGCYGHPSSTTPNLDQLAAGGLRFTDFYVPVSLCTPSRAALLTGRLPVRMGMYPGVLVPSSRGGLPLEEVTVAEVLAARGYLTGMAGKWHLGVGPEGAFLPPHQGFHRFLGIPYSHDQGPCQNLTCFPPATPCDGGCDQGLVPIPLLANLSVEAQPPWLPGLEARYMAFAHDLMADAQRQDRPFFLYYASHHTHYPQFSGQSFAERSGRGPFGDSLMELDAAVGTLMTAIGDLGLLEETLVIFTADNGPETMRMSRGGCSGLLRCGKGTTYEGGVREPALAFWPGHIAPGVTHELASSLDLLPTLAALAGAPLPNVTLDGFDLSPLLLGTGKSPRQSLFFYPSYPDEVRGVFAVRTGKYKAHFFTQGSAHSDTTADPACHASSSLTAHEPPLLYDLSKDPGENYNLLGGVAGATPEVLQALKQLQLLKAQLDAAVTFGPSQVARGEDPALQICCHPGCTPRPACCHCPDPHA
In short: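 Enhancer assay in patient-derived MLD fibroblasts carrying ASA-I179S: 48 h compound exposure at 37 C, then 14 h room-temperature pNCS turnover (0.5 mM final) in lysis buffer. Read by fluorescence at 525/598 nm after NaOH stop.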

[3] = qHTS for compounds that reverse cellular toxicity of Amyloid beta (A-beta) peptide in yeast: LOPAC Validation Assay (AID 720559); conditions: yeast expressing A-beta; series mostly up to 46.1 µM
In short: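 Rescue of A-beta toxicity was scored as yeast growth by 600 nm absorbance after 48 hr at 30 C with compound. Normalization used DMSO (negative) and equimolar ferric chloride plus clioquinol (positive).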

[4] = qHTS for Activators of Parkin Expression: LOPAC Validation Assay (NLuc Reporter) (AID 720572; also: potency is read from the fitted curve at half-maximal effect); conditions: Parkin promoter NanoLuc reporter cells, luminescence; series mostly up to 46.1 µM
In short: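 Neuronal cells with a Parkin promoter-driven FLuc/NLuc coincidence reporter were treated 24 h at 37 C in 7-point dose response (LOPAC). NLuc luminescence read after FLuc; signals normalized to DMSO and positive control (100%).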

[5] = qHTS for Activators of Parkin Expression: LOPAC Validation Assay (FLuc Reporter) (AID 720573; also: potency is read from the fitted curve at half-maximal effect); conditions: Cell line, PRKN promoter firefly luciferase reporter; series mostly up to 46.1 µM
In short: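 FLuc signal from Parkin-promoter coincidence reporter neuronal cells, normalized to DMSO and positive control (100%). Cells (1,500/well) pre-incubated 24 h, then exposed to LOPAC compounds in 7-point dose response for 24 h at 37 C, 5% CO2.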

[6] = qHTS assay for small molecule antagonists of the retinoid-related orphan receptor gamma (ROR-gamma) signaling pathway - cell viability counter screen (AID 720652; active = well fitted curve in the direction sought with a large enough effect in the repeat runs; an effect the other way counts as inactive or inconclusive;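 also: compound exposure lasted 16 hr before ATP read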; also: potency is read from the fitted curve at half-maximal effect); conditions: RORgamma reporter cell line viability counter screen; series mostly up to 92.2 µM
In short: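 Cytotoxicity is quantified via intracellular ATP (CellTiter-Glo luminescence) in doxycycline-induced CHO ROR response element-luciferase reporter cells treated with compound for 16 hr at 37 C, 5% CO2.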

[7] = target: T1, Hexokinase-4 (Homo sapiens) + Glucokinase regulatory protein (Homo sapiens) (UniProt P35557+Q14397); assay: qHTS assay for inhibitors of recombinant human GCK-GKRP interaction: Diaphorase-coupled assay (AID 743205); conditions: G6PDH/diaphorase resorufin fluorescence; series mostly up to 57.5 µM
T1 sequence (P35557 whole entry, looked up): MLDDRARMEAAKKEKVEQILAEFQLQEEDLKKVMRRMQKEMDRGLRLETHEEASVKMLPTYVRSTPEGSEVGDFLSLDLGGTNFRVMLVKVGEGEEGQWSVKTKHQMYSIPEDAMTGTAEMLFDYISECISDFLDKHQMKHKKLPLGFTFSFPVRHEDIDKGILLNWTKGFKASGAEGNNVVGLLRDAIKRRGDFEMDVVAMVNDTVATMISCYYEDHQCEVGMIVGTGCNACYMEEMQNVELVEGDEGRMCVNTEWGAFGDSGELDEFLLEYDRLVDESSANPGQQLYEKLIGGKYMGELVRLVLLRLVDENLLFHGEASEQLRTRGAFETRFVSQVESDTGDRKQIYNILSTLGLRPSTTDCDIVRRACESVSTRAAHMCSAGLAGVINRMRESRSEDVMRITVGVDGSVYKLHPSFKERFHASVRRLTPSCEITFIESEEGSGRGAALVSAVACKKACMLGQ
T1 sequence (Q14397 whole entry, looked up): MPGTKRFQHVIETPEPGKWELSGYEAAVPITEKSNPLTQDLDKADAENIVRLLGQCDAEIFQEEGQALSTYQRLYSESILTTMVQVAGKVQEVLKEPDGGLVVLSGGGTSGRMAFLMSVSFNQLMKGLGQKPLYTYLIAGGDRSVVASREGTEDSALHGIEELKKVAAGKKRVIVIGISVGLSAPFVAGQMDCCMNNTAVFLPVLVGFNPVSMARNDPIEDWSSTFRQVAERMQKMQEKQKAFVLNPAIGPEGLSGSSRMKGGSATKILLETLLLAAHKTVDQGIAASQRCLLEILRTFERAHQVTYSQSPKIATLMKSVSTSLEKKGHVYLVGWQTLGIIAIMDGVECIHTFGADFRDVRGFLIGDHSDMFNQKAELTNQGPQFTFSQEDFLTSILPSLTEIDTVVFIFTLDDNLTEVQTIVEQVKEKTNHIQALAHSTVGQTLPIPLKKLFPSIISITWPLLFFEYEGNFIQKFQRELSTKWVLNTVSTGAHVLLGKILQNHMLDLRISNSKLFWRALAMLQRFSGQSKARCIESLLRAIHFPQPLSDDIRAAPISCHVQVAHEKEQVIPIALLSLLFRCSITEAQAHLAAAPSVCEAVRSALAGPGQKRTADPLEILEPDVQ
In short: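 A kinetic fluorescence read (Ex 525/Em 590 nm, every minute for 30 minutes) tracked resorufin from a G6PDH-diaphorase coupled GCK reaction. It contained 10 nM GST-GCK, 10 nM FLAG-GKRP, 5 mM glucose, 0.4 mM ATP in Hepes pH 7.6. Normalized to with/without-enzyme DMSO controls.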

[8] = target: T1, Hexokinase-4 (Homo sapiens) + Glucokinase regulatory protein (Homo sapiens); assay: qHTS assay for inhibitors of recombinant human GCK-GKRP interaction: ADP-Glo assay (AID 743206); conditions: ADP-Glo luminescence, 60 min, 0% = vehicle-only wells with enzyme present; series mostly up to 76.9 µM
In short: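 GST-GCK and FLAG-GKRP (15 nM each in the dispensed mix, with 2 uM S6P) react with 0.4 mM ATP and 5 mM glucose (final) in Hepes pH 7.6 for 60 min at room temperature. ADP is measured by ADP-Glo luminescence.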

[9] = target: T1, Hexokinase-4 (Homo sapiens) + Glucokinase regulatory protein (Homo sapiens); assay: qHTS assay for inhibitors of recombinant human GCK-GKRP interaction: HTRF assay (AID 743207); conditions: recombinant GCK-GKRP HTRF binding, 60 min, with sorbitol-6-phosphate; series mostly up to 57.5 µM
In short: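 After 60 min equilibration at room temperature with anti-FLAG XL665 and anti-GST antibodies, FRET ratio (665/615 nm, excitation 320 nm) was read. Proteins: GST-GCK and FLAG-GKRP, each 5 nM, plus 2 uM S6P, pH 7.1 buffer; GCK-free wells define minimum signal.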

[10] = qHTS Assay for Identifying Gametocytocidal Compounds (AID 743244); also: potency is read from the fitted curve at half-maximal effect;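 as to max response: actives lower the fluorescent signal which means gametocytes are killed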; conditions: P. falciparum 3D7 stage III-V gametocytes, alamarBlue, 72 h; max response: hits give low values
In short: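 Late gametocytes (III–V), P. falciparum 3D7; 72 h drug, then 24 h alamarBlue; resazurin reduction read by fluorescence.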

[11] = qHTS assay for cell viability of HEK293 cells (AID 743288); conditions: ATP luminescence (CellTiter-Glo), 18 h; max response: hits give low values; also: nearly all actives have a fitted effect of over 50% in size; also: potency is read from the fitted curve at half-maximal effect
In short: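 Total intracellular ATP, measured with a luciferase-coupled reagent, indicates the number of viable HEK293 cells. Exposure to test chemicals lasts 18 h at 37 C in 1,536-well format at 2,000 cells/well.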

[12] = qHTS assay for cell viability of the p53RE-bla HCT-116 cell line (AID 743292); conditions: p53RE-bla HCT-116 viability, ATP luminescence, 16 h; series mostly up to 95 µM; also: nearly all actives have a fitted effect of over 55% in size; also: potency is read from the fitted curve at half-maximal effect
In short: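 Quantitative high-throughput format: compounds in DMSO were pinned onto p53RE-bla HCT-116 cells (4,000/well) and incubated 16 h at 37 C. Total intracellular ATP, read by CellTiter-Glo luminescence, reflects viable cell number.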

[13] = target: Tyrosine-protein kinase Yes (Homo sapiens) (UniProt P07947); assay: qHTS for small molecule inhibitors of Yes1 kinase: Primary Screen (AID 686947); conditions: Yes1 kinase biochemical qHTS inhibition; series mostly up to 76.9 µM; also: nearly all actives have a fitted effect of over 60% in size; also: potency is read from the fitted curve at half-maximal effect
Chain of Tyrosine-protein kinase Yes (Homo sapiens) (P07947 whole entry, looked up): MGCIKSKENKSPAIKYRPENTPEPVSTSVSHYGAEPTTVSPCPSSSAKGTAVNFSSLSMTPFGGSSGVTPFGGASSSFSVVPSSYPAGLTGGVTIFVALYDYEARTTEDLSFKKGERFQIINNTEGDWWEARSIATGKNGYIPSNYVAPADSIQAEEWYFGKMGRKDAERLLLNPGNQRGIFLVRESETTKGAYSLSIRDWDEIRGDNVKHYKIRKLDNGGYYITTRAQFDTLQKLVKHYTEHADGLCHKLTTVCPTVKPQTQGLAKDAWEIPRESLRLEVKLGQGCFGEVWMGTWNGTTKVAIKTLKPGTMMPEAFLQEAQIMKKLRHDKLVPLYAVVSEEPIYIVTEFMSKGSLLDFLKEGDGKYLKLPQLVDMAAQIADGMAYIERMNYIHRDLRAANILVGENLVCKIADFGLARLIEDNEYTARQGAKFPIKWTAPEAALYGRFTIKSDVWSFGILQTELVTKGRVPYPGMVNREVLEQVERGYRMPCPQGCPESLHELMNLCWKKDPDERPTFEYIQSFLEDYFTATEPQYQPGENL
In short: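 ADP-Glo luminescence readout; final 4 nM Yes1, 0.1 mM ATP, 0.3 mg/mL poly(E4Y), Tris pH 7.5, MgCl2, DTT, Brij-35. 20 min compound preincubation, 60 min reaction at RT. Normalized to DMSO wells with and without enzyme.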

[14] = qHTS for small molecule inhibitors of Yes1 kinase: Counter Assay (AID 686950); conditions: series mostly up to 76.9 µM;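 also: no kinase present so only ADP-Glo detection of a fixed ADP amount is tested; luminescence from ADP-Glo reporting ADP in a fixed ATP and ADP mixture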
In short: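 Enzyme-free detection counter-screen: compounds preincubated 20 min in buffer, then 0.08 mM ATP plus 0.02 mM ADP added for 60 min at room temperature; ADP-Glo luminescence. Buffer 50 mM Tris pH 7.5, 10 mM MgCl2, 150 mM NaCl; normalized to ATP+ADP and ATP-only controls.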

[15] = target: Nuclear receptor ROR-gamma (Homo sapiens) (UniProt P51449); assay: qHTS assay for small molecule antagonists of the retinoid-related orphan receptor gamma (ROR-gamma) signaling pathway (AID 651802); conditions: ROR-gamma antagonist cell reporter assay; series mostly up to 92.2 µM; also: nearly all actives have a fitted effect of over 60% in size; also: potency is read from the fitted curve at half-maximal effect
Chain of Nuclear receptor ROR-gamma (Homo sapiens) (P51449 whole entry, looked up): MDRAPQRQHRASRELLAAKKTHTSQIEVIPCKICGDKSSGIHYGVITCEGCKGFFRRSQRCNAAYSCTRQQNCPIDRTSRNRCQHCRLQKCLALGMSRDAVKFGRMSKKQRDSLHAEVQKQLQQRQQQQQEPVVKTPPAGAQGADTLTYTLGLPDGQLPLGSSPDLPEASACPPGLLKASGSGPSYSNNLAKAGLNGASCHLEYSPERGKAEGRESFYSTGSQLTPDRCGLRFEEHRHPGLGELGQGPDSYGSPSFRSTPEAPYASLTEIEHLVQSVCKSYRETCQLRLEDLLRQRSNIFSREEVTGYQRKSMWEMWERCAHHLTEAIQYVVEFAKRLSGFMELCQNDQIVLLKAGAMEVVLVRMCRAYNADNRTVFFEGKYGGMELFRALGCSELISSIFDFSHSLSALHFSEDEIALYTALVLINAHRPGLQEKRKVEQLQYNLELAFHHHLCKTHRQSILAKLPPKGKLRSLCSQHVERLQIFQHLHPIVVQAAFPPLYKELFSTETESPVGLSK
In short: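 Antagonism is scored as a fall in luminescence from a RORE-luciferase reporter in CHO cells expressing ROR under a TET-inducible promoter, measured 16hr after doxycycline induction in the presence of compound.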

[16] = qHTS assay for environmental chemicals that activate the Aryl hydrocarbon Receptor (AhR) signaling pathway (AID 651777); conditions: 1A2-DRE human hepatoma cells, luciferase, 24 h; activation: hits give high values; also: nearly all actives have a fitted effect of over 15% in size
In short: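 AhR activation is scored as a rise in luciferase from a stable DRE–CYP1A2 promoter construct in human hepatoma cells. Treatment lasts 24 hr at 37 C; detection uses One-Glo after 30 min at room temperature.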

[17] = qHTS assay for small molecule agonists of the antioxidant response element (ARE) signaling pathway measured by Nrf2-dependant transcriptional activity (AID 720636; active = well fitted curve in the direction sought with a large enough effect in the repeat runs; an effect the other way counts as inactive or inconclusive;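 also: HepG2 cells with an ARE-driven luciferase reporter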); conditions: ARE-luc HepG2, Nrf2 luciferase reporter, 16 h; series mostly up to 92.4 µM
In short: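 First, ARE-luc HepG2 cells attached for 6 hr at 37 C in 1% dialyzed FBS medium. Next, compound or DMSO was added and incubated 16 hr. Finally, ONE-Glo reagent was added and luminescence measured after 30 min.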

## O=c1cc(-c2ccc(O)cc2)oc2cc(O)cc(O)c12
[1]
  max response: -4.82% and -0.91%
[2]
  outcome: inactive
[3]
  outcome: inactive
[4]
  Potency: 16.4 µM (active)
[5]
  Potency: 3.26 µM (active)
[6]
  Potency: inactive
[7]
  outcome: inactive
[8]
  outcome: inactive
[9]
  outcome: inactive
[10]
  max response: 0.431%
[11]
  max response: -29.2% and -22.7%
[12]
  Potency: inactive

## Clc1ccc(-c2nc3sccn3c2C=NOCc2ccc(Cl)c(Cl)c2)cc1
[13]
  Potency: inactive
[14]
  outcome: inactive
[10]
  max response: 17.5%

## O=c1c(-c2ccc(O)cc2)coc2cc(O)ccc12
[1]
  max response: 0.0671% and -0.373%
[15]
  Potency: inactive
[2]
  outcome: inactive
[7]
  outcome: inactive
[8]
  outcome: inactive
[9]
  outcome: inactive
[10]
  max response: 16.7%
[11]
  max response: -7.57% and -12.8%
[12]
  Potency: inactive

## O=C(Nc1ccccc1-c1cn2c(CN3CCNCC3)csc2n1)c1cnc2ccccc2n1
[13]
  Potency: inactive
[14]
  outcome: inactive
[10]
  Potency: 3.72 µM (active)

## O=C(O)c1cc(-c2ccccc2)nc2ccccc12
[16]
  activation: 4.06%
[1]
  max response: -3.44%
[10]
  max response: 4.65% and 33.8%
[11]
  max response: -15%
[12]
  Potency: inactive

## COc1cc2ncnc(-n3nc(-c4ccccn4)nc3N)c2cc1OC
[13]
  Potency: 2.74 µM (active)
[14]
  outcome: inactive

## CO[C@H]1C[C@@H]2CC[C@@H](C)[C@@](O)(O2)C(=O)C(=O)N2CCCC[C@@H]2C(=O)O[C@H]([C@H](C)C[C@@H]2CC[C@H](OCCO)[C@H](OC)C2)CC(=O)[C@H](C)C=C(C)[C@@H](O)[C@@H](OC)C(=O)[C@H](C)C[C@H](C)C=CC=CC=C1C
[13]
  Potency: inactive
[14]
  outcome: inactive

## CC(C)OC(=O)C(C)(C)Oc1ccc(C(=O)c2ccc(Cl)cc2)cc1
[16]
  activation: 2.52%
[2]
  outcome: inactive; inhibitor; fitted 0.151 uM
[7]
  outcome: inactive
[8]
  outcome: inactive
[9]
  outcome: inactive
[10]
  max response: 7.26% and 15.7%
[11]
  max response: -17.2%
[12]
  Potency: inactive

## Cn1cc(C=C2C(=O)Nc3cccnc32)c2ccccc21
[13]
  Potency: 0.519 µM (active)
[14]
  outcome: inactive

## CC(C)[C@H](CO)Nc1nc(Nc2ccc(C(=O)O)c(Cl)c2)c2ncn(C(C)C)c2n1
[13]
  Potency: 0.0194 µM (active)
[14]
  outcome: inactive
[10]
  max response: 63.2%

## CC/C(=C(\c1ccccc1)c1ccc(OCCN(C)C)cc1)c1ccccc1
[16]
  activation: -5.69% and -2.28%
[15]
  Potency: 29.8 µM (active)
[13]
  Potency: inactive
[14]
  outcome: inactive
[2]
  outcome: inactive; inhibitor; fitted 5.3582 uM
[3]
  outcome: inactive
[4]
  Potency: inactive
[5]
  Potency: inactive
[17]
  Potency: inactive
[6]
  Potency: 66.8 µM (active)
[7]
  outcome: inactive
[8]
  outcome: inactive
[9]
  outcome: inactive
[10]
  max response: 10%
[11]
  Potency: 70.8 µM (active)

## Cc1nc(N)sc1-c1ccnc(Nc2ccc(N3CCOCC3)cc2)n1
[13]
  Potency: 0.308 µM (active)
[14]
  outcome: inactive
[10]
  max response: -1.3%

## CC1=C(/C=C/C(C)=C/C=C/C(C)=C/C(=O)Nc2ccc(O)cc2)C(C)(C)CCC1
[16]
  activation: 4.06%
[1]
  max response: 8.2%
[15]
  Potency: 26.6 µM (active)
[13]
  Potency: inactive
[14]
  outcome: inactive
[2]
  outcome: inactive
[3]
  outcome: inactive
[4]
  Potency: inactive
[5]
  Potency: inactive
[17]
  Potency: inactive
[6]
  Potency: 26.6 µM (active)
[7]
  outcome: inactive
[8]
  outcome: inactive
[9]
  outcome: inactive
[10]
  max response: -5.25% and -28.8%
[11]
  Potency: 50.1 µM (active)

## CCCNC(=O)NS(=O)(=O)c1ccc(Cl)cc1
[16]
  activation: 0.08% and -1.06%
[1]
  max response: 5.97% and -0.845%
[15]
  Potency: inactive
[3]
  outcome: inactive
[4]
  Potency: inactive
[5]
  Potency: inactive
[17]
  Potency: inactive
[6]
  Potency: inactive
[7]
  outcome: inactive
[8]
  outcome: inactive
[9]
  outcome: inactive
[10]
  max response: 10.2% and -7.21%
[11]
  max response: 3.46% and -2.3%
[12]
  Potency: inactive

## CC(=O)c1ccc(S(=O)(=O)NC(=O)NC2CCCCC2)cc1
[16]
  activation: -0.49% and 0.0331%
[1]
  max response: 9.98% and -1.51%
[15]
  Potency: inactive
[2]
  outcome: inactive
[3]
  outcome: inactive
[4]
  Potency: inactive
[5]
  Potency: inactive
[17]
  Potency: inactive
[6]
  Potency: inactive
[7]
  outcome: inactive
[8]
  outcome: inactive
[9]
  outcome: inactive
[10]
  max response: -4.23% and -12.4%
[11]
  max response: 4.87% and -10.8%
[12]
  Potency: inactive

## O=C(O)c1cc(O)c2c(c1)C(=O)c1cccc(O)c1C2=O
[16]
  activation: 1.52%
[1]
  max response: -6.2%
[15]
  Potency: 37.6 µM (active)
[17]
  Potency: inactive
[6]
  Potency: inactive
[11]
  max response: -22.9%
[12]
  Potency: 35.5 µM (active)
